Values joined by “and” are separate entries in the source; they are usually repeats but may differ in a detail not shown here. Equal values may be shown once. This is part of a sample that, as a whole, favours compounds with a hit. Of some 83,000 tested, about 20% had one in any assay.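 Growth was measured after 48 h exposure to one concentration of compound in 96-well plates. Values under 10 count as active.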 Active and inactive are the calls of the source.
Columns and labels:
Assay in all cases: NCI-60 one-dose screen, 48 h (100 = growth as untreated, 0 = no growth, -100 = all killed)
[1] = system: NCI-H23 lung
[2] = system: NCI-H226 lung
[3] = system: NCI-H322M lung
[4] = system: HOP-62 NSCLC
[5] = system: NCI-H460 lung
[6] = system: HOP-92 NSCLC
[7] = system: NCI-H522 lung; conditions: 10 µM unless noted
[8] = system: A549/ATCC NSCLC
[9] = system: 786-0 renal
[10] = system: COLO 205 colon

Measured: growth

O=C(Nc1cccc(Br)c1)Oc1cccc2cccnc12
inactive: [1]; 10 µM 106% | [2]; 10 µM 106% | [2]; 100 µM 63.1% | [3]; 10 µM 117% | [3]; 100 µM 84.9% | [4]; 10 µM 102% | [4]; 100 µM 50.1% | [5]; 10 µM 104% | [6]; 10 µM 83% | [6]; 100 µM 49.2% | [8]; 10 µM 99.1% | [8]; 100 µM 20.7% | [9]; 10 µM 94.9% | [9]; 100 µM 88.6% | [10]; 10 µM 117% | [10]; 100 µM 51.8%
active: [1]; 100 µM -21% | [5]; 100 µM 8.11% | [7] -56.9% [100 µM]

Cc1ccc(C(=Nc2ccccc2)N=P(c2ccccc2)(c2ccccc2)c2ccccc2)cc1
active: [1]; 10 µM unless noted -24.5% | [2]; 10 µM unless noted -46.2% | [3]; 10 µM unless noted -29.4% | [4]; 10 µM unless noted -90.2% | [5]; 10 µM unless noted -75.2% | [6]; 10 µM unless noted -43.1% | [7] -55.8% | [8]; 10 µM unless noted 6.89% | [9]; 10 µM unless noted -55% | [10]; 10 µM unless noted -87.8%

C1=C(c2ccccc2)C(c2ccc(OCCN3CCCCC3)cc2)Oc2ccccc21 (configuration not stated)
active: [5]; 10 µM unless noted -20.2% | [10]; 10 µM unless noted -55.1%
inactive: [1]; 10 µM unless noted 58.4% | [2]; 10 µM unless noted 74.4% | [3]; 10 µM unless noted 77.4% | [4]; 10 µM unless noted 60.5% | [6]; 10 µM unless noted 59.3% | [7] 24.7% | [8]; 10 µM unless noted 59.2% | [9]; 10 µM unless noted 55.6%

CC1OC(OC2C(OC3CCC4(C)C(CCC5(C)C4CC=C4C6CC(C)(C)CCC6(CO)C(O)CC45C)C3(C)C)OC(C(=O)O)C(OC3OC(COC4OC(CO)C(O)C(O)C4O)C(O)C(O)C3O)C2O)C(O)C(O)C1O (configuration not stated)
inactive: [5]; 10 µM unless noted 15.4%
active: [1]; 10 µM unless noted -82.1% | [2]; 10 µM unless noted -63.6% | [3]; 10 µM unless noted -96.2% | [4]; 10 µM unless noted -71.6% | [6]; 10 µM unless noted -38.7% | [7] -64.9% | [8]; 10 µM unless noted -70.1% | [9]; 10 µM unless noted -91.9% | [10]; 10 µM unless noted -86%

CNc1ccc(N)cc1
inactive: [1]; 10 µM unless noted 103% | [2]; 10 µM unless noted 96.4% | [3]; 10 µM unless noted 103% | [4]; 10 µM unless noted 106% | [5]; 10 µM unless noted 106% | [6]; 10 µM unless noted 135% | [7] 87.5% | [8]; 10 µM unless noted 111% | [9]; 10 µM unless noted 110% | [10]; 10 µM unless noted 141%

N#CC1C(=O)SC2c3ccccc3C(=O)c3ccccc3C12 (configuration not stated)
inactive: [1]; 10 µM unless noted 104% | [2]; 10 µM unless noted 94.8% | [3]; 10 µM unless noted 98.8% | [4]; 10 µM unless noted 96.1% | [5]; 10 µM unless noted 96.9% | [6]; 10 µM unless noted 71.8% | [7] 94.9% | [8]; 10 µM unless noted 84.9% | [9]; 10 µM unless noted 96.8% | [10]; 10 µM unless noted 107%

CN(C)C(=O)c1ccc(SC(=S)NCc2ccccc2)cc1
active: [1]; 100 µM 5.21% | [5]; 100 µM 8.96% | [6]; 10 µM unless noted -10.3% [100 µM] | [7] -48.7% [100 µM] | [9]; 100 µM -17.6% | [10]; 100 µM -11.4%
inactive: [1]; 10 µM 109% | [2]; 10 µM 112% | [2]; 100 µM 102% | [3]; 10 µM 110% | [3]; 100 µM 58.2% | [4]; 10 µM 107% | [4]; 100 µM 46.5% | [5]; 10 µM 105% | [8]; 10 µM 105% | [8]; 100 µM 34.4% | [9]; 10 µM 109% | [10]; 10 µM 101%

Oc1c(Cl)cc(Cl)c2cccnc12
inactive: [1]; 10 µM unless noted 64.6% and 49.1% | [2]; 10 µM unless noted 81% and 71.6% | [3]; 10 µM unless noted 63.2% and 72.1% | [4]; 10 µM unless noted 49.7% and 71.2% | [5]; 10 µM unless noted 24.7% and 27.4% | [6]; 10 µM unless noted 49.7% | [7] 65.2% and 71.8% | [8]; 10 µM unless noted 30.6% | [9]; 10 µM unless noted 69.1% and 74% | [10]; 10 µM unless noted 99.9% and 85.2%

CCOC(=O)c1c(C)[nH]c(CO)c1C
inactive: [1]; 10 µM unless noted 99.1% | [2]; 10 µM unless noted 114% | [3]; 10 µM unless noted 94.9% | [4]; 10 µM unless noted 93.9% | [5]; 10 µM unless noted 110% | [6]; 10 µM unless noted 101% | [7] 84.3% | [8]; 10 µM unless noted 90.7% | [9]; 10 µM unless noted 106% | [10]; 10 µM unless noted 104%

Cc1ccc(N=C=C(c2ccccc2)c2ccccc2)cc1
inactive: [1]; 10 µM unless noted 81% | [2]; 10 µM unless noted 90.3% | [3]; 10 µM unless noted 98.1% | [4]; 10 µM unless noted 104% | [5]; 10 µM unless noted 97.3% | [6]; 10 µM unless noted 79.2% | [7] 76% | [8]; 10 µM unless noted 97.5% | [9]; 10 µM unless noted 70.1% | [10]; 10 µM unless noted 114%

O=C(O)c1ccc2c3c(ncnc13)-c1ccccc1C2=O
active: [1]; 10 µM unless noted -76.7% | [8]; 10 µM unless noted -6.25%
inactive: [2]; 10 µM unless noted 52.4% | [3]; 10 µM unless noted 23.7% | [4]; 10 µM unless noted 12.3% | [5]; 10 µM unless noted 11.5% | [6]; 10 µM unless noted 81% | [7] 77.7% | [9]; 10 µM unless noted 84.5% | [10]; 10 µM unless noted 54.7%
